Drawing on PubChem BioAssay (Tox21), this text covers Potency for eight compounds.

Where “and” joins values, the source holds several entries; their conditions need not be identical. Equal entries are not always repeated. Records with an inconclusive call do not appear. Calls of active or inactive are those of the source. Unless noted, calls come from the whole dose curve.

Assay [1] is described as follows: Nuclear factor erythroid 2-related factor 2/antioxidant responsive element (Nrf2/ARE) small molecule agonists: luciferase reporter gene qHTS assay in human keratinocytes (AID 1919969). Note: nearly all actives have a fitted effect of over 35% in size. Note: potency is the fitted concentration of half-maximal effect.
Assay [2] deals with Gonadotropin-releasing hormone receptor (Homo sapiens) (UniProt P30968). The experiment in a line: Human gonadotropin-releasing hormone receptor (GnRHR) small molecule agonists, calcium flux assay in GnRHR-HEK293 cells (AID 1920063). Note: nearly all actives have a fitted effect of over 35% in size. Note: potency is the fitted concentration of half-maximal effect. Summed up:
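Fluorescence kinetics (480 nm excitation, 540 nm emission; 3 min, 1 s steps) report calcium mobilisation in human GnRHR-HEK293 cells in agonist mode. Dye incubation: 1 h, 37 C.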
(In general: Calcium assays in cells follow changes in intracellular calcium, usually with a dye or a luminescent sensor.)

The target of assay [3] is KiSS-1 receptor (Homo sapiens) (UniProt Q969F8). The experiment in a line: Human kisspeptin (KISS1R) small molecule agonists, calcium flux assay in KISS1R-HEK293 cells (AID 1920064; active = well fitted activation curve with a large enough effect in the repeat runs). A digest of the protocol: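 Measures KISS1R agonism through calcium-sensitive dye fluorescence in stably transfected HEK293 cells, read for 3 min after pin-tool compound delivery; 15-point titrations in triplicate.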
Sequence of KiSS-1 receptor (Homo sapiens) (Q969F8 whole entry, looked up): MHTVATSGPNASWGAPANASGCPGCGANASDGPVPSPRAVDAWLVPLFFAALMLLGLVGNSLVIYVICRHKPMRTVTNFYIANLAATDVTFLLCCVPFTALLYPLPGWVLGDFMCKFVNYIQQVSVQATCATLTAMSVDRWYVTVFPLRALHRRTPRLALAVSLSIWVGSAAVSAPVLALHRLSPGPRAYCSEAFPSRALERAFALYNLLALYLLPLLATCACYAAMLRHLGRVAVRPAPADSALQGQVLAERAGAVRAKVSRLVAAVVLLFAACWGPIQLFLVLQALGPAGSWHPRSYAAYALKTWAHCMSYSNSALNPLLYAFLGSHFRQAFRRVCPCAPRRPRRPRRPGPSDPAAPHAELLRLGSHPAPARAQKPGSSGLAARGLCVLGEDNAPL

Assay [4] in a line: G protein-coupled receptor (GPCR) small molecule agonists, calcium flux assay: HEK293 wild type cell line counter screen (AID 1920065). Summed up:
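Readout: fluorescence at 480 nm excitation/540 nm emission, sampled at 1 s intervals for 3 min. Cells had been cultured 18 h, then dye-loaded 1 h at 37 C before compound or ATP addition.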

Assay [5] can be described thus: p53 small molecule agonists, cell-based qHTS assay with human liver microsomes (AID 1963577). Summed up:
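Compounds act here after metabolic activation: human liver microsomes and NADPH, both at 0.5 mg/mL final, were co-added to p53RE-bla cells. Incubation ran 16 h at 37 C, followed by LiveBLAzer detection.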
Background: Quantitative high-throughput screening tests each substance at several concentrations.

Assay [6] can be described thus: p53 small molecule agonists, cell-based qHTS assay with rat liver microsomes (AID 1963578). Summed up:
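Read-out is beta-lactamase reporter fluorescence (LiveBLAzer, 2 h, room temperature, dark) in p53RE-bla cells treated 16 h at 37 C with compound, rat liver microsomes and NADPH, both 0.5 mg/mL final.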

Assay [7] has as its target 5-hydroxytryptamine receptor 2A (Homo sapiens) (UniProt P28223). The experiment in a line: 5-hydroxytryptamine receptor 2A (HTR2A) small molecule antagonists, cell-based qHTS assay (AID 1963586). Note: nearly all actives have a fitted effect of over 45% in size. A digest of the protocol:
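Antagonist-mode intracellular calcium assay: DOI (4 nM) added after 5 min compound pre-incubation at room temperature to dye-loaded HTR2A-CHO cells. Fluorescence followed for 3 min, sampled every second.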

The target is the same in assay [8]. Briefly: 5-hydroxytryptamine receptor 2A (HTR2A) small molecule agonists, cell-based qHTS assay (AID 1963587). Note: nearly all actives have a fitted effect of over 30% in size. Note: potency is the fitted concentration of half-maximal effect. Summed up:
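Kinetic calcium-flux fluorescence (2 min, 1 sec intervals) after compound addition in agonist mode. HTR2A-CHO cells were cultured 18 h, then dye-loaded 1 h at 37 C.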

The target of assay [9] is Muscarinic acetylcholine receptor M1 (Homo sapiens) (UniProt P11229). The experiment in a line: Cholinergic receptor muscarinic 1 (CHRM1) small molecule antagonists, cell-based qHTS assay (AID 1963588). Note: nearly all actives have a fitted effect of over 40% in size. Summed up: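 CHRM1-CHO calcium-flux assay, antagonist mode. Cells were seeded 18 h, dye-loaded 1 h at 37 C and given compound for 5 min at RT, then acetylcholine was added at 50nM. FDSS fluorescence was read 3 min; 15 concentrations, three runs.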
Sequence of Muscarinic acetylcholine receptor M1 (Homo sapiens) (P11229 whole entry, looked up): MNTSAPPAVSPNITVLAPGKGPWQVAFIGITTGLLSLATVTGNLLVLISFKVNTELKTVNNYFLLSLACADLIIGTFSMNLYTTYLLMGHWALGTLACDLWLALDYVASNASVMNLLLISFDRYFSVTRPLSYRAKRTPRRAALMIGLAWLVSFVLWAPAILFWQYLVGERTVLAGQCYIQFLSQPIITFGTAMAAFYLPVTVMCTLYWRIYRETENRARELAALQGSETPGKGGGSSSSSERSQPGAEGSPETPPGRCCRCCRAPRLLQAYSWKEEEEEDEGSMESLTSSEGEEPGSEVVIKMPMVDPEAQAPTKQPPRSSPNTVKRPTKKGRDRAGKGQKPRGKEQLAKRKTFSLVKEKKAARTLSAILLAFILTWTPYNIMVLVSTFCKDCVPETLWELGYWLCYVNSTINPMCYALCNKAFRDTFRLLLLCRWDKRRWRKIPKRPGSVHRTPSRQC

Assay [10] shares this target. The experiment in a line: Cholinergic receptor muscarinic 1 (CHRM1) small molecule agonists, cell-based qHTS assay (AID 1963589). Note: nearly all actives have a fitted effect of over 35% in size. Summed up:
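Each compound was tested at 15 concentrations across three independent runs on dye-loaded CHO cells stably expressing human CHRM1, reading intracellular calcium fluorescence kinetically at 1 sec intervals.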

The nature of assay [11]: cAMP Responsive Elements (CRE) small molecule agonists, cell-based qHTS assay (AID 1963590). A digest of the protocol: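 Cell line: CRE-bla HEK 293T; medium DMEM/10% dialyzed FBS/0.1 mM NEAA/1 mM pyruvate/25 mM HEPES; 3 h compound exposure; beta-lactamase FRET readout after 2 h substrate loading at RT.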
Assay [12] can be described thus: cAMP Responsive Elements (CRE) small molecule antagonists, cell-based qHTS assay (AID 1963591; active = well fitted inhibition curve with a large enough effect in the signal ratio in the repeat runs, not every such curve was filed as active; the % refers to the signal ratio; note: potency is the fitted concentration of half-maximal effect). Summed up: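 Inhibition of NKH477-driven (0.25 uM final) CRE-beta-lactamase signal in HEK293T cells, 3 h compound exposure at 37 °C, detected by FRET substrate fluorescence.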
For assay [13], the target named is Beta-2 adrenergic receptor (Homo sapiens) (UniProt P07550). Briefly: Adrenergic beta2 receptor (ADRB2) small molecule antagonists, cell-based qHTS assay (AID 1963592). Note: series mostly up to about 92 µM; nearly all actives have a fitted effect of over 50% in size. Summed up:
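Cells (CHO, stable ADRB2 overexpression) incubated 18-20hr at 37C; compounds added from DMSO; agonist mix (1nM isoproterenol, 100uM IBMX, 25uM Ro-20-1724) added; 0.5hr RT; d2-cAMP and anti-cAMP-cryptate added; 1hr RT; 665/615 nm read.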

The target of assay [14] is D(2) dopamine receptor (Homo sapiens) (UniProt P14416). The experiment in a line: Dopamine D2 receptor (DRD2) small molecule agonists, cell-based qHTS assay (AID 1963594). Note: nearly all actives have a fitted effect of over 35% in size. A digest of the protocol: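 cAMP accumulation in DRD2-HEK293 cells measured by HTRF after 1 h detection; compounds added 10 min before NKH477 (200nM […]) forskolin-analogue stimulation, 30 min at room temperature, with Ro20-1724 present at 0.1 mM final.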
Sequence of D(2) dopamine receptor (Homo sapiens) (P14416 whole entry, looked up): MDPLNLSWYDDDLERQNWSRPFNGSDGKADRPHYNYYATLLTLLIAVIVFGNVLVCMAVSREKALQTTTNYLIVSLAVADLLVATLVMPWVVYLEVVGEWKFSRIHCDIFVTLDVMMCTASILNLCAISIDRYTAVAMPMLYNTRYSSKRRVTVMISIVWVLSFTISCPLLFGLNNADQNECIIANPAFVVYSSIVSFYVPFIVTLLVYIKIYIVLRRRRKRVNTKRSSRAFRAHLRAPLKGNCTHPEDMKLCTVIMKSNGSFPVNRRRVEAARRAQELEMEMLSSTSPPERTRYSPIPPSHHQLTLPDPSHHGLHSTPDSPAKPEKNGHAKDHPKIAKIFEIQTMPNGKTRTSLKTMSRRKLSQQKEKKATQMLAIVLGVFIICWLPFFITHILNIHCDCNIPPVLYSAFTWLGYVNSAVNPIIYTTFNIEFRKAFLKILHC

For assay [15] the target is unchanged. Briefly: Dopamine D2 receptor (DRD2) small molecule antagonists, cell-based qHTS assay (AID 1963595; active = well fitted inhibition curve with a large enough effect in the signal ratio in the repeat runs, with a control signal flat; the % refers to the signal ratio). Summed up: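 HEK293 cells stably expressing DRD2, preincubated with 0.1 mM Ro20-1724 and compounds 10 min, were stimulated with 200 nM NKH477 plus 12 nM quinpirole for 30 min at room temperature; cAMP measured by HTRF (665/620 nm).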
Assay [16] is described as follows: p53 small molecule agonists, cell-based qHTS assay with rat liver microsomes: qHTS cell viability counter screen (AID 1963580). Note: nearly all actives have a fitted effect of over 45% in size. Summed up: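 HCT-116 p53RE-bla, 4,000 cells/well, 5 h pre-incubation; cpd + rat liver microsomes 0.5 mg/mL + NADPH 0.5 mg/mL (final); 16 h, 37 C; CellTiter-Glo, 30 min RT; luminescence.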
Assay [17] is described as follows: p53 small molecule agonists, cell-based qHTS assay with human liver microsomes: qHTS cell viability counter screen (AID 1963579). Note: nearly all actives have a fitted effect of over 45% in size. Note: potency is the fitted concentration of half-maximal effect. Summed up: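 Cells carrying the p53 response-element beta-lactamase reporter are treated for 16 h at 37 C with test compounds in the presence of human liver microsomes and NADPH (both 0.5 mg/mL final); ATP-based CellTiter-Glo luminescence then reports viability.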

A short description of assay [18]: p53 small molecule agonists, cell-based qHTS assay: qHTS cell viability counter screen (AID 1963581). Note: nearly all actives have a fitted effect of over 45% in size. Summed up: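 In the same plates used for the p53 bla reporter, HCT-116 cells given compounds for 16 h at 37 C received CellTiter-Glo; luminescence was recorded 30 min later at room temperature.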
In assay [19] the target is Beta-2 adrenergic receptor (Homo sapiens) (UniProt P07550). Briefly: Adrenergic beta2 receptor (ADRB2) small molecule agonists, cell-based qHTS assay (AID 1963593).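 Note: CHO cells stably overexpressing human ADRB2.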 Summed up: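 CHO cells stably over-expressing ADRB2 were plated overnight at 37C, then dosed with compounds plus a stimulation mix containing 100uM IBMX and 25uM Ro-20-1724 for 0.5hr at room temperature. cAMP was measured by HTRF competition, 1hr.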
Sequence of Beta-2 adrenergic receptor (Homo sapiens) (P07550 whole entry, looked up): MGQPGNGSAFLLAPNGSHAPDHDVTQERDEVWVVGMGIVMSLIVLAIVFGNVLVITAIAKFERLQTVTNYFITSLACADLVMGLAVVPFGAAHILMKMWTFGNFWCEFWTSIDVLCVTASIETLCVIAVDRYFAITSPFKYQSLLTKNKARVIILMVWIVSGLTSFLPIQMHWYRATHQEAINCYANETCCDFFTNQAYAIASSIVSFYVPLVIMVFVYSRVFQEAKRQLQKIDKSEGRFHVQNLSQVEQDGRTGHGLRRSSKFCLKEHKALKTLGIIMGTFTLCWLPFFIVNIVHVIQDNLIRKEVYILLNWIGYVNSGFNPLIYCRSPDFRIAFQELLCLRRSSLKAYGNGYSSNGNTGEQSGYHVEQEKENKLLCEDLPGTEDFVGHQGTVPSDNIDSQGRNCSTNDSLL

Assay [20] is described as follows: p53 small molecule agonists, cell-based qHTS assay (AID 1963582; active = well fitted activation curve with a large enough effect in the signal ratio in the repeat runs, not every such curve was filed as active; the % refers to the signal ratio). A digest of the protocol: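 Compounds are pin-transferred in DMSO onto p53RE-bla cells and incubated 16 h at 37 C. The B/G FRET beta-lactamase substrate is then applied for 2 h at RT and fluorescence recorded.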

Sequence of Gonadotropin-releasing hormone receptor (Homo sapiens) (P30968 whole entry, looked up): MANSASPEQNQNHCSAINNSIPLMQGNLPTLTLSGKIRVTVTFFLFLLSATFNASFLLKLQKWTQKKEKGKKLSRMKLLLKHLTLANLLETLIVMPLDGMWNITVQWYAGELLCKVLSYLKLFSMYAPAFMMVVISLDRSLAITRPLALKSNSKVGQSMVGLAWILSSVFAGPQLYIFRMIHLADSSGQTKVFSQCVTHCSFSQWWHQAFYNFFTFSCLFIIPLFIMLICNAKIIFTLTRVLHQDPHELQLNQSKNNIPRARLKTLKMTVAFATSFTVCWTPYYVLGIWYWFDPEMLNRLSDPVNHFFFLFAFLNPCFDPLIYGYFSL
Sequence of 5-hydroxytryptamine receptor 2A (Homo sapiens) (P28223 whole entry, looked up): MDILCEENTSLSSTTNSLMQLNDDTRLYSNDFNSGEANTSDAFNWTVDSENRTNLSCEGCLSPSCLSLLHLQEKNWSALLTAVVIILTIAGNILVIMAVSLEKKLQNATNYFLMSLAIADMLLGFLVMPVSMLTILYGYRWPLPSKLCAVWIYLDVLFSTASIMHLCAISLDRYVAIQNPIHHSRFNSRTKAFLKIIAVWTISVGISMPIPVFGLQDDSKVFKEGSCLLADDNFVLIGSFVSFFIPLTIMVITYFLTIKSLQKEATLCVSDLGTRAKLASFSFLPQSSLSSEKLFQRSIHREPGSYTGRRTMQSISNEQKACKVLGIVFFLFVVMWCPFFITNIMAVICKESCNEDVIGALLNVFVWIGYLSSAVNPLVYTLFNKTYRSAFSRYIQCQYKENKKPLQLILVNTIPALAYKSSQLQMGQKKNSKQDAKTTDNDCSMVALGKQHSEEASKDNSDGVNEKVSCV

Turning to `C(=C(c1ccccc1)c1ccccc1)c1ccccc1`, the Potency in [1] was 27.3 µM (active). Further, the Potency result in assay [2], in [3], in assay [4], in assay [5], in assay [6] and in assay [7] was “inactive” in each case. For the same compound, the Potency entry in assay [8], in assay [9], in assay [10], in assay [11], in [12] and in assay [13] was “inactive” each time. In addition, the Potency entry in [14] and in assay [15] was “inactive” throughout.
Take `c1cc(OCC2CO2)cc(OCC2CO2)c1` (configuration not stated): the Potency in [1] was 24.1 µM (active). The Potency entry in assay [2], in assay [3], in assay [4], in [5], in [6] and in assay [16] was “inactive” each time. Moreover, the Potency result in assay [7], in [8], in [9], in assay [10], in assay [13] and in assay [14] was “inactive” in each case. For the same compound, the Potency entry in assay [15] is “inactive”.
For the compound `CC(=O)CC(=O)c1ccccc1`, the Potency in [1] was 54.8 µM (active). Moreover, the Potency entry in [2], in assay [3], in assay [4], in assay [5], in assay [6] and in assay [17] was “inactive” in each case. The Potency entry in assay [7], in [8], in assay [9], in assay [10], in [12] and in [13] was “inactive” in each case. Also, the Potency result in [14] and in [15] was “inactive” throughout.
`COc1cc([N+](=O)[O-])ccc1N`: the Potency entry in assay [1], in assay [2], in assay [3], in assay [4], in assay [5] and in [17] was “inactive” in each case. The Potency result in assay [16], in assay [18], in assay [7], in assay [8], in [9] and in assay [10] was “inactive” throughout. Further, the Potency entry in assay [12], in assay [13], in assay [19], in assay [14] and in [15] was “inactive” in each case.
On to `CCCCCCCOC(=O)c1ccc(O)cc1`, for which the Potency result in assay [1], in assay [2], in assay [3], in assay [4], in assay [5] and in assay [6] was “inactive” each time. Besides, the Potency result in assay [20], in [7], in [10], in assay [13], in assay [14] and in [15] was “inactive” in each case. In addition, the Potency in [17] is 36.4 µM (active); in assay [8] it was 38.9 µM (active); in assay [12], 38.6 µM (active) and 45.2 µM (active).
With `O=[N+]([O-])C1(Br)COCOC1`, the Potency in [1] is 24.3 µM (active); in [2], 38.9 µM (active). Moreover, the Potency result in assay [3], in assay [4], in assay [5], in [6], in assay [16] and in assay [18] was “inactive” each time. Further, the Potency entry in assay [20], in assay [7], in assay [9], in assay [10], in assay [11] and in [12] was “inactive” each time. The Potency entry in [13], in assay [19], in assay [14] and in [15] was “inactive” each time.
Regarding `CC1=C(/C=C/C(C)=C/C=C/C(C)=C/C=O)C(C)(C)CCC1`, the Potency in assay [1] was 27.1 µM (active). Moreover, the Potency result in assay [2], in assay [3], in [4], in [5], in [6] and in assay [7] was “inactive” each time. The Potency result in assay [8], in assay [9], in assay [10], in assay [13], in [19] and in assay [14] was “inactive” throughout. The Potency entry in [15] is “inactive”.
Consider `NC(=O)c1nc(-c2cccc(-c3cc(F)ccc3OCC(F)(F)C(F)(F)F)c2)n[nH]1`, for which the Potency entry in [1], in [2], in [3], in assay [4], in assay [5] and in assay [6] was “inactive” each time. Moreover, the Potency entry in [17], in assay [7], in [8], in assay [9], in assay [10] and in assay [13] was “inactive” each time. Further, the Potency result in assay [14] and in assay [15] was “inactive” in each case.
